Inhibition data for 35 compounds are collected here from ChEMBL document CHEMBL1157539, “Thousands of chemical starting points for antimalarial lead identification” (Nature, 2010).

Common to all, as to assay type: functional
The subject of assay [1] is Plasmodium falciparum. Put plainly: GSK_TCMDC: Inhibition of Plasmodium falciparum 3D7 in whole red blood cells, using parasite LDH activity as an index of growth. Test compounds present at 2uM.
Assay [2] deals with Plasmodium falciparum. The assay can be described thus: GSK_TCMDC: Inhibition of Plasmodium falciparum Dd2 in whole red blood cells, using parasite LDH activity as an index of growth. Test compounds present at 2uM.
The subject of another assay is HepG2. Put plainly: GSK_TCMDC: Percent inhibition of human HepG2 cell line. Test compounds present at 10uM.

`Cc1nnsc1C(=O)Nc1cccc(-c2cccc(-c3nc4ccccc4[nH]3)c2)c1`: the Inhibition was determined as 100% in the assay with Plasmodium falciparum [1], 34% with Plasmodium falciparum [2] and 14% in the assay with HepG2.

`O=C(NCCCCCN1CCC(c2c[nH]c3ccccc23)CC1)c1ccc(Cl)c(Cl)c1`: the Inhibition was determined as 85% in the assay with Plasmodium falciparum [1], 10% in the assay on Plasmodium falciparum [2] and 48% in the assay on HepG2.

In the case of `O=C(NC1CCCCN(Cc2ccccc2O)C1)c1ccc(-c2ccccc2)cc1.O=C(O)C(F)(F)F` (stereo not given), the Inhibition amounted to 97% with Plasmodium falciparum [1], 61% with Plasmodium falciparum [2] and 21% in the assay with HepG2.

Turning to `CC(C)CNC(=O)c1cncc(-c2cccc(CNC3Cc4ccccc4C3)c2)c1.O=C(O)C(F)(F)F`, the Inhibition in the assay on Plasmodium falciparum [1] stood at 100%; in the assay on Plasmodium falciparum [2] it was 19%; in the assay on HepG2, 4%.

Regarding `Cc1cccc2nc(-c3ccc(-c4cccc(CNCCc5ccncc5)c4)s3)[nH]c12.O=C(O)C(F)(F)F`, the Inhibition in the assay with Plasmodium falciparum [1] turned out to be 100%; in the assay with Plasmodium falciparum [2] it was 89%; with HepG2 it was 11%.

Turning to `Cc1ccccc1C1CCN(C2CCC(NC(=O)c3ccc(-c4ccccc4F)o3)CC2)CC1` (stereo not given), the Inhibition with Plasmodium falciparum [1] was determined as 99%; in the assay on Plasmodium falciparum [2], 66%; with HepG2, 42%.

As to `O=C(NC(=O)c1ccccc1)NC1CCN(c2ccnc3cc(Cl)ccc23)C1.O=C(O)C(F)(F)F` (stereo not given), the Inhibition with Plasmodium falciparum [1] stood at 100%; in the assay on Plasmodium falciparum [2] it was 99%; in the assay on HepG2, 32%.

As for `COc1ccccc1Oc1c(N(C)S(=O)(=O)c2ccc(C(C)C)cc2)nc(C(F)(F)F)nc1N(C)S(=O)(=O)c1ccc(C(C)C)cc1`, the Inhibition stood at 94% with Plasmodium falciparum [1], 98% with Plasmodium falciparum [2] and 4% in the assay on HepG2.

With `CCN(CC)CCN(Cc1ccc(-c2ccc(C(F)(F)F)cc2)cc1)C(=O)Cn1c(CCC2CCCCC2)nc(=O)c2ccccc21.O=C(O)C(O)C(O)C(=O)O`, the Inhibition in the assay on Plasmodium falciparum [1] stood at 87%; in the assay on Plasmodium falciparum [2] it was 25%; with HepG2 it was 32%.

For `CCCCN(C(=O)c1ccccc1Cl)c1nnc(-c2ccccc2C)s1`, the values for the Inhibition with Plasmodium falciparum [1], in the assay with Plasmodium falciparum [2] and in the assay on HepG2 were 90%, 86% and 12%, respectively.

Regarding `O=C(Nc1cccc(-c2ccc(-c3nc4ccccc4[nH]3)s2)c1)c1ccncc1`, the Inhibition is on record as 92% in the assay with Plasmodium falciparum [1], 29% in the assay on Plasmodium falciparum [2] and 67% with HepG2.

With `Cl.N#Cc1ccc2c(c1)CCN(CCC1CCC(NC(=O)/C=C/c3ccc4ccccc4c3)CC1)CC2` (stereo not given), the Inhibition is reported as 97% in the assay on Plasmodium falciparum [1], 12% in the assay with Plasmodium falciparum [2] and 20% in the assay with HepG2.

On to `CC1CCN(CCNC(=O)c2ccc3c(=O)n(Cc4ccc(Cl)cc4)c(=S)[nH]c3c2)CC1`, for which the Inhibition is given as 100% in the assay with Plasmodium falciparum [1], 75% in the assay on Plasmodium falciparum [2] and 6% with HepG2.

For the compound `CN1CCC(C(=O)N(Cc2ccc(-c3ccc(CNCCc4ccc(S(C)(=O)=O)cc4)cn3)cc2)C2Cc3ccccc3C2)CC1.O=C(O)C(F)(F)F`, the values for the Inhibition in the assay on Plasmodium falciparum [1], in the assay on Plasmodium falciparum [2] and with HepG2 were 98%, 49% and 21%, respectively.

Turning to `Cl.Nc1ccnc2ccc(NC(=O)CCCCCc3ccccc3)cc12`, the Inhibition stood at 96% in the assay with Plasmodium falciparum [1], 30% with Plasmodium falciparum [2] and 47% with HepG2.

Consider `COc1ccc(NC(=O)/C=C/c2ccccc2Cl)cc1OCCN1CCN(c2ccncc2)CC1`, for which the Inhibition turned out to be 100% in the assay on Plasmodium falciparum [1], 52% in the assay with Plasmodium falciparum [2] and 7% in the assay on HepG2.

In the case of `CCCCc1ccccc1NS(=O)(=O)c1ccc(OC)c(N2CCNCC2)c1.Cl`, the Inhibition in the assay with Plasmodium falciparum [1] was determined as 91%; in the assay with Plasmodium falciparum [2] it was 2%; in the assay on HepG2 it was 6%.

On to `O=C(NCC1CCC(C(=O)NCc2cccc(C(F)(F)F)c2)CC1)c1ccc(O)c(-c2ccc(Cl)c(Cl)c2)c1` (stereo not given), for which the Inhibition was 98% in the assay on Plasmodium falciparum [1], 41% in the assay with Plasmodium falciparum [2] and 5% in the assay on HepG2.

Regarding `CCCCNCc1ccc(OCc2cccc(COc3ccc(CNCCCC)cc3)c2)cc1.Cl`, the Inhibition in the assay with Plasmodium falciparum [1] is 100%; in the assay with Plasmodium falciparum [2] it was 35%; in the assay with HepG2, 98%.

`CN(C)c1ccc(C=C2SC(=O)N=C2Nc2ccccc2)cc1`: the Inhibition with Plasmodium falciparum [1] came out at 97%; in the assay with Plasmodium falciparum [2] it was 96%; in the assay with HepG2 it was 42%.

With `O=C(Nc1cccc(-c2csc(-c3nc4ccccc4[nH]3)c2)c1)c1cc(=O)c2ccccc2[nH]1`, the Inhibition in the assay on Plasmodium falciparum [1] is reported as 98%; in the assay on Plasmodium falciparum [2] it was 39%; in the assay with HepG2, 41%.

For `CN(C)CCCOC(=O)c1cc2cc(-c3ccccc3)ccc2n1S(=O)(=O)Cc1ccccc1.Cl`, the Inhibition turned out to be 100% in the assay with Plasmodium falciparum [1], 70% in the assay with Plasmodium falciparum [2] and 13% in the assay with HepG2.

Turning to `CC1CCc2sc(-c3nnc(SC(C)C(=O)NC4CC4)o3)cc2C1` (stereo not given), the values for the Inhibition in the assay on Plasmodium falciparum [1], in the assay on Plasmodium falciparum [2] and in the assay with HepG2 were 83%, 69% and 5%, respectively.

Take `CN(C)c1ccc(-c2csc(C(=O)NC3CCCCN(Cc4ccc(C(C)(C)C)cc4)C3)c2)cc1.O=C(O)C(F)(F)F` (stereo not given): the figures for the Inhibition with Plasmodium falciparum [1], with Plasmodium falciparum [2] and with HepG2 were 84%, 55% and 17%, respectively.

On to `Cl.O=c1cc(NCCCNCc2ccc(C(F)(F)F)s2)[nH]c2ccccc12`, for which the Inhibition in the assay on Plasmodium falciparum [1] came to 99%; in the assay with Plasmodium falciparum [2], 68%; with HepG2, 0%.

Regarding `O=C(Nc1ccc(-c2ccc(-c3nc4ccccc4[nH]3)s2)cc1)Nc1ccc(F)c(F)c1F`, the Inhibition is listed as 99% in the assay with Plasmodium falciparum [1], 97% with Plasmodium falciparum [2] and 57% in the assay with HepG2.

Regarding `CCCCCCN1CCCN(Cc2ccc(C(=O)Nc3ccc(CC)cc3)cc2)CC1.O=C(O)C(F)(F)F`, the Inhibition is 97% in the assay with Plasmodium falciparum [1], 50% in the assay with Plasmodium falciparum [2] and 53% in the assay with HepG2.

As to `O=C(N[C@@H](Cc1ccccc1)[C@H](O)CNCCC(F)(F)F)c1cccc(OCC2CC2)c1`, the Inhibition in the assay on Plasmodium falciparum [1] was found to be 98%; in the assay on Plasmodium falciparum [2] it was 95%; in the assay with HepG2, 0%.

`COc1ccc(C(=O)N2CCC(CN3CCOC(c4ccccc4)(c4ccccc4)C3)CC2)cc1`: the Inhibition was determined as 95% in the assay on Plasmodium falciparum [1], 96% in the assay on Plasmodium falciparum [2] and 19% with HepG2.

As for `COc1cccc2c(N/N=C/c3ccccc3[N+](=O)[O-])cc(C)nc12`, the Inhibition in the assay on Plasmodium falciparum [1] was found to be 99%; in the assay with Plasmodium falciparum [2], 32%; with HepG2, 0%.

For `O=C1NC(=O)C(c2ccc(Cl)cc2)=C1Nc1cccc(S(=O)(=O)C(F)(F)F)c1`, the results for the Inhibition in the assay on Plasmodium falciparum [1], with Plasmodium falciparum [2] and with HepG2 were 99%, 51% and 1%, respectively.

On to `O=C(O)C(F)(F)F.OC1CCCN(Cc2cccc(-c3ccc(-c4nc5cc(F)ccc5[nH]4)cc3)c2)C1` (stereo not given), for which the Inhibition with Plasmodium falciparum [1] is reported as 100%; with Plasmodium falciparum [2], 42%; with HepG2, 16%.

For the compound `CN1CCC(C(=O)Nc2ccc(-c3ccc(-c4nc5ccccc5[nH]4)s3)cc2)CC1`, the results for the Inhibition in the assay on Plasmodium falciparum [1], in the assay on Plasmodium falciparum [2] and in the assay with HepG2 were 99%, 22% and 30%, respectively.

As for `Cc1ccc2[nH]c(C3CCCNC3)c(-c3ccncc3)c2c1` (stereo not given), the Inhibition came to 100% in the assay on Plasmodium falciparum [1], 22% in the assay with Plasmodium falciparum [2] and 10% with HepG2.

For the compound `CC(C)CCn1c(Sc2ccc(C#N)c([N+](=O)[O-])c2)nnc1-c1ccc(Cl)cc1`, the values for the Inhibition in the assay on Plasmodium falciparum [1], with Plasmodium falciparum [2] and with HepG2 were 90%, 39% and 25%, respectively.

One may read the Inhibition as the relative decrease from the control value, in per cent.
